The record followed here is PubChem BioAssay AID602292 (National Center for Advancing Translational Sciences (NCATS), 2012).

Among all 1,300 compounds or so, about 380 (29%) were called active. Roughly 37% stayed inconclusive and do not appear here. Calls follow the shape of the dose curve; as a rule, active = well fitted inhibition curve with a large enough effect; inconclusive = small, poorly fitted or top-dose-only effect; inactive = flat fitted curve, though single readings scatter. The list shows a part of the results. A call without a number means that no potency is given here.
Potency is read from the fitted curve at half-maximal effect.

Sequence of Thyrotropin receptor (Homo sapiens) (P16473 whole entry, looked up): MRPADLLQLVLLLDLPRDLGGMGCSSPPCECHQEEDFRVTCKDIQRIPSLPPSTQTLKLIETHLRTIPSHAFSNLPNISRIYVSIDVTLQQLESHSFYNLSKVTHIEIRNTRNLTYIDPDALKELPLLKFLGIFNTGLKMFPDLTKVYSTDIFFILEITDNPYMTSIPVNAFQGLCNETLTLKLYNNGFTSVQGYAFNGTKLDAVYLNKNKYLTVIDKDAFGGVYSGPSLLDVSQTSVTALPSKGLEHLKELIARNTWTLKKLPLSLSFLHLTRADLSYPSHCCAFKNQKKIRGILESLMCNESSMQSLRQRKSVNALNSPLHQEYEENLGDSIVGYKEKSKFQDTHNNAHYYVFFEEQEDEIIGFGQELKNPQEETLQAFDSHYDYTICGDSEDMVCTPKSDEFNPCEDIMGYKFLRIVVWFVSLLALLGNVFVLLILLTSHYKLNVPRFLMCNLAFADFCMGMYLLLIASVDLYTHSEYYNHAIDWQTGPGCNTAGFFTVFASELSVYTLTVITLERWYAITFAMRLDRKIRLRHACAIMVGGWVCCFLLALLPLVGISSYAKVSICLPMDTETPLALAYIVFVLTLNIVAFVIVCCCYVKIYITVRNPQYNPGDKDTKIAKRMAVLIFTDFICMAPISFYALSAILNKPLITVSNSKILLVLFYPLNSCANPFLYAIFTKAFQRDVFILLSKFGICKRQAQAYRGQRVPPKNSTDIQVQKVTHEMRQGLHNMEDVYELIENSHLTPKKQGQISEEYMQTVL

This experiment has as its target Thyrotropin receptor (Homo sapiens) (UniProt P16473). The experiment in a line: qHTS for antagonists of the Thyroid Stimulation Hormone Receptor: Hit Validation in Primary Screen. Also: nearly all actives have a fitted effect of over 80% in size. The note with it: TSHR-expressing cells, cAMP antagonist mode; series mostly up to 58 µM. Put shortly: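 Competitive HTRF detected cAMP in lysates of TSHR cells, read 30 minutes after antibody and d2 addition at room temperature. Before lysis, cells had 2 hours at 37 deg C with compound plus EC80 TSH, 4nM final.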
On the technique in general: qHTS replaces the single test concentration by a dilution series.
Consider `CCCCCCSc1ccc(-c2nc3ccc(Cl)cn3c2NCCCC)cc1OC`, for which the Potency entry is “inactive”.
The entry for `CCOC(=O)C1C(c2cc(OC)c(OC)c(OC)c2)NC(=S)NC1(O)C(F)(F)F` (centres undefined) is “inactive”; for `Cc1cccc(NC(=O)C2CCN(S(=O)(=O)c3ccc4c(c3)NC(=O)CO4)CC2)c1` it is “inactive”.
As to `O=C(COc1ccc(Cl)cc1)NCc1nnc(SCC(=O)NC2CCCCC2)o1`, the Potency result is “inactive”.
As to `COCCCn1c(=O)c2sccc2n(Cc2cccc(C)c2)c1=O`, the Potency result is “inactive”.
The figure for `COc1ccc(NC(=O)/C(Cl)=C(/Cl)S(=O)Cc2ccc(Cl)cc2)cn1` (centres undefined) is 30.1 µM (active); for `COC(=O)CSc1nc(NCc2ccccc2)nc(N(C)C)n1` it is “inactive”; for `O=C(CSc1n[nH]c(=O)n1C1CC1)c1ccc2c(c1)OCCO2` it is “inactive”.
As to `N#C/C(=N\Nc1ccc(Cl)c(Cl)c1)C(=O)C1CC1`, the Potency was 6.01 µM (active).
On to `Cc1ccc(SCC(=O)NCc2ccccc2C)cc1`, for which the Potency entry is “inactive”.
Take `CC(C)(C)NC(=O)C(c1ccc(O)cc1)N(Cc1ccccc1)C(=O)CCC(=O)Nc1nccs1` (centres undefined): the Potency result is “inactive”.
The entry for `CNc1c(NC(=O)c2ccc3c(c2)OCO3)c(=O)oc2ccccc12` is “inactive”.
`O=C(Nc1ccc(Cl)c(Cl)c1)Nc1ccccc1O`: the Potency is 21.3 µM (active).
For `C=CC(C)(C)c1c2occc2c(O)c2ccc(=O)oc12`, the Potency is 16.9 µM (active).
Take `CCc1nnc(NC(=O)c2ccc(Cl)c(S(=O)(=O)N3CCc4ccccc43)c2)s1`: the Potency was 7.57 µM (active).
In the case of `O=C(c1ccc2c(c1)N(Cc1ccccc1)C(=O)c1ccccc1S2)N1CCCC1`, the Potency result was “inactive”.
`CC1=C/C(=N\OS(=O)(=O)c2ccccc2)C(C)=CC1=O`: the Potency was 4.78 µM (active).
In the case of `O=C(NCc1cccc(Cl)c1)c1cc(COc2ccc3ncccc3c2)on1`, the Potency was 9.53 µM (active).
Turning to `COc1cccc(COc2cc3ccccc3nc2C)c1`, the Potency was 23.9 µM (active).
As to `N#Cc1c(Cl)nsc1NC(=O)c1ccccc1`, the Potency is 7.57 µM (active).
On to `Fc1cccc(Cl)c1CNCc1cccnc1`, for which the Potency entry is “inactive”.
The entry for `COc1cc2c(cc1OC)CN(C(=S)NC(=O)c1ccccc1)CC2` is “inactive”.
The entry for `O=C(Nc1ccncc1)C1CCN(S(=O)(=O)c2cccc(C(F)(F)F)c2)CC1` is “inactive”; for `O=c1/c(=C/c2ccc(O)c([N+](=O)[O-])c2)sc2nc3ccccc3n12` it is 3.79 µM (active).
For the molecule `CC1CN(C(=O)CCn2c(=O)oc3ccccc32)CC(C)O1` (centres undefined), the Potency result is “inactive”.
Regarding `O=C1c2cccnc2C(=O)N1Cc1ccc(S(=O)(=O)N2CCN(c3ccc(Cl)cc3)CC2)cc1`, the Potency entry was “inactive”.
In the case of `C=CCN(c1ccccc1)S(=O)(=O)c1ccc2[nH]cc(C(=O)NCCOC)c(=O)c2c1`, the Potency result is “inactive”.
With `CC(C)N(C(=O)Cn1c(-c2cccnc2)ccc(C#N)c1=O)C(C)C`, the Potency entry was “inactive”.
The entry for `O=c1[nH]c(=O)c2nnc(N/N=C/c3ccccc3F)nc2[nH]1` is “inactive”; for `CCCN1C(=O)c2ccc(C(=O)Nc3cc(C)ccc3O)cc2C1=O` it is “inactive”; for `CCN(CC)c1ccc(C(=O)OCC(=O)N2CCCC2)cc1` it is “inactive”.
Regarding `O=C(O)c1ccc(NC2=C/C(=N/S(=O)(=O)c3ccccc3)c3ccccc3C2=O)cc1`, the Potency is 21.3 µM (active).
`CCSc1ccc(C(=O)Nc2ccc(Br)cn2)cc1[N+](=O)[O-]`: the Potency result was “inactive”.
As for `CCCCc1c(C)nc2nc(SCc3ccc(Cl)cc3)[nH]n2c1=O`, the Potency is 21.3 µM (active).
With `CCOC(=O)c1cccc(OCC(O)CNCCOc2ccccc2F)c1` (centres undefined), the Potency result is “inactive”.
As for `O=C(CSc1ncnc2ccccc12)c1ccc2c(c1)OCCO2`, the Potency is 26.9 µM (active).
For `CSc1cccc(NC(=O)CN2C(=O)COc3ccc(S(=O)(=O)N4CCOCC4)cc32)c1`, the Potency result was “inactive”.
The figure for `N#Cc1ccc(Nc2nc(-c3ccc(O)cc3O)cs2)cc1C(F)(F)F` is 23.9 µM (active).
The figure for `O=C(NCCc1ccc(Cl)cc1Cl)c1cc([N+](=O)[O-])c[nH]c1=O` is 16.9 µM (active); for `CCc1ccc(/C=C/C(=O)c2cc(Br)ccc(=O)c2O)cc1` it is 9.53 µM (active); for `CCn1nc(C)cc1-c1nnc(Sc2ncc([N+](=O)[O-])s2)n1C` it is 15.1 µM (active).
As for `CCC(=O)OCCNc1cc(Sc2nccn2C)c2nonc2c1[N+](=O)[O-]`, the Potency is 19 µM (active).
The entry for `COC(=O)c1cc(-c2c[nH]c3ccccc23)n[nH]1` is “inactive”; for `Cc1cccc(-c2noc(CN(C)C(=O)c3ccco3)n2)c1` it is “inactive”.
In the case of `N#CC(C#N)=NNc1ccc(S(=O)(=O)N2CCCCC2)cc1`, the Potency was 3.01 µM (active).
The entry for `CCCN1CCN(CCCNC(=O)Cn2nc(C)n3c(cc4cc(OC)ccc43)c2=O)CC1` is “inactive”; for `CC1(C)CC(=O)c2c(nc3ccccc3c2N)C1` it is “inactive”; for `COc1ccc(CC(=O)Oc2cc(C)ccc2C)cc1` it is “inactive”.
The entry for `Cc1ccc(S(=O)(=O)N(Cc2ccccc2)c2ccccc2C(=O)N2CCCCC2)cc1` is “inactive”; for `CC(C)Nc1ncnc2c1nnn2Cc1ccccc1` it is “inactive”; for `CCOC(=O)N1CCN(C(=O)c2ccc(NS(=O)(=O)c3ccc(C)cc3)cc2)CC1` it is “inactive”.
As to `COc1ccc(-c2nn(-c3ccccc3)cc2/C=N/NC(=O)c2ccc(Br)o2)cc1`, the Potency was 9.53 µM (active).
As for `CCN(CC)c1ccc(NC2=C(Cl)C(=O)c3ccccc3C2=O)cc1`, the Potency was 23.9 µM (active).
Take `O=C(Nc1ccc(Cl)c(Cl)c1)c1cccc(S(=O)(=O)NCc2cccnc2)c1`: the Potency is 13.5 µM (active).
The figure for `CC(=O)OCCNc1cc(Sc2nc3ccccc3[nH]2)c2nonc2c1[N+](=O)[O-]` is 26.9 µM (active); for `COc1cc(C(=O)NCCNC(=O)c2cnccn2)cc(OC)c1OC` it is “inactive”.
The figure for `Clc1ccc(CSc2nnc(CNc3cccc(Cl)c3)o2)cc1` is 23.9 µM (active).
For the molecule `Cc1c(Nc2cc(Cl)c3nonc3c2[N+](=O)[O-])c(=O)n(-c2ccccc2)n1C`, the Potency is 26.9 µM (active).
The entry for `COc1cc(NC(=O)C(C)C)ccc1NC(=O)c1ccco1` is “inactive”.
Regarding `Nc1ccccc1N=Cc1ccc(-c2cccc(Cl)c2)o1`, the Potency was 37.9 µM (active).
With `Cc1cc(C)cc(N=C2NC(=O)CS2)c1`, the Potency result was “inactive”.
`CCOP(=O)(Cc1ccc(C(C)(C)CC(C)=O)o1)OCC`: the Potency entry was “inactive”.
Regarding `CCCCN1C(=O)c2ccc(C(=O)Nc3ccc(C)c(S(=O)(=O)N(C)C)c3)cc2C1=O`, the Potency was 23.9 µM (active).
Consider `O=C(COc1ccc(Cl)cc1Cl)Nc1ccc(C(=O)Nc2ccccc2C(=O)O)cc1`, for which the Potency was 23.9 µM (active).
